Source: PubChem BioAssay AID1159580 (chemical genetic matrix, 2015)
Out of some 5,500 compounds screened, about 2,000 (36%) were called active. Inconclusive results (about 18%) are left out. Cut-off read from the data, not from the text of the source: active = normalized growth mostly below about 0.91 (no sharp cut-off); inconclusive = no clear call, values can overlap the other calls; inactive = mostly above about 0.92. The list shows a part of the results.

Experiment: chemical genetic growth profiling, strain panel (AID 1159580);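 note: tested at 20 µM; growth read once vehicle control cultures reached saturation at 30 °C; 1 = growth at the plate median or of vehicle wells; lower values mean less growth of the strain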
Settings: growth OD

Measured: normalized growth

COc1ccc2c(c1)CCC1C2CC[C@@]2(C)C1CC[C@@H]2O (some centres not stated)
inactive: S. cerevisiae deletion strains, locus YKL068W, hits give low values 0.944 | S. cerevisiae deletion strains, locus YKR026C, strain gcn3, hits give low values 0.969 | S. cerevisiae deletion strains, locus YKR091W, strain srl3, hits give low values 0.968 | S. cerevisiae deletion strains, locus YLL041C, strain sdh2, hits give low values 0.973 | S. cerevisiae deletion strains, locus YLR102C, strain apc9, hits give low values 0.951 | S. cerevisiae deletion strains, locus YLR370C, strain arc18, hits give low values 0.959 | S. cerevisiae deletion strains, locus YLR371W, strain rom2, hits give low values 0.925 | S. cerevisiae deletion strains, locus YLR384C, strain iki3, hits give low values 1.02 | S. cerevisiae deletion strains, locus YML016C, strain PPZ1, hits give low values 0.977 | S. cerevisiae deletion strains, locus YML124C, strain tub3, hits give low values 0.934 | S. cerevisiae deletion strains, locus YMR125W, strain sto1, hits give low values 0.938 | S. cerevisiae deletion strains, locus YMR129W, hits give low values 0.961 | S. cerevisiae deletion strains, locus YMR231W, strain pep5, hits give low values 0.963 | S. cerevisiae deletion strains, locus YNL183C, strain NPR1, hits give low values 0.838 | S. cerevisiae deletion strains, locus YNL209W, strain ssb2, hits give low values 0.934 | S. cerevisiae deletion strains, locus YNL248C, strain rpa49, hits give low values 0.915 | S. cerevisiae deletion strains, locus YNL322C, strain KRE1 (second series), hits give low values 0.907 | S. cerevisiae deletion strains, locus YNR049C, strain mso1, hits give low values 0.984 | S. cerevisiae deletion strains, locus YOL012C, strain htz1 1.54 | S. cerevisiae deletion strains, locus YOR001W, strain rrp6, hits give low values 0.893 | S. cerevisiae deletion strains, locus YOR061W, strain CKA2, hits give low values 0.965 | S. cerevisiae deletion strains, locus YOR069W, strain VPS5, hits give low values 0.968 | S. cerevisiae deletion strains, locus YOR080W, strain dia2, hits give low values 0.98 | S. cerevisiae deletion strains, locus YOR231W, strain MKK1, hits give low values 0.883 | S. cerevisiae deletion strains, locus YOR270C, strain vph1, hits give low values 1.01 | S. cerevisiae deletion strains, locus YPL256C, strain CLN2, hits give low values 0.878 | S. cerevisiae deletion strains, locus YPR141C, strain kar3, hits give low values 0.967
active: S. cerevisiae deletion strains, locus YJR075W, strain HOC1, hits give low values 0.705 | S. cerevisiae deletion strains, locus YKL009W, strain mrt4, hits give low values 0.685 | S. cerevisiae deletion strains, locus YKL085W, strain MDH1 (second series), hits give low values 0.853 | S. cerevisiae deletion strains, locus YKL085W, strain MDH1, hits give low values 0.853 | S. cerevisiae deletion strains, locus YKL160W, strain elf1, hits give low values 0.829 | S. cerevisiae deletion strains, locus YKL190W, strain CNB1, hits give low values 0.843 | S. cerevisiae deletion strains, locus YKR001C, strain vps1, hits give low values 0.359 | S. cerevisiae deletion strains, locus YLL001W, strain dnm1, hits give low values 0.838 | S. cerevisiae deletion strains, locus YLL026W, hits give low values 0.902 | S. cerevisiae deletion strains, locus YLR027C, strain aat2, hits give low values 0.816 | S. cerevisiae deletion strains, locus YLR039C, strain RIC1, hits give low values 0.351 | S. cerevisiae deletion strains, locus YLR058C, strain SHM2, hits give low values 0.879 | S. cerevisiae deletion strains, locus YLR113W, strain HOG1, hits give low values 0.816 | S. cerevisiae deletion strains, locus YLR221C, strain rsa3, hits give low values 0.808 | S. cerevisiae deletion strains, locus YLR258W, strain gsy2, hits give low values 0.892 | S. cerevisiae deletion strains, locus YLR262C, strain YPT6 (second series), hits give low values 0.505 | S. cerevisiae deletion strains, locus YLR262C, strain YPT6, hits give low values 0.293 | S. cerevisiae deletion strains, locus YLR268W, strain sec22, hits give low values 0.818 | S. cerevisiae deletion strains, locus YLR320W, strain mms22, hits give low values 0.722 | S. cerevisiae deletion strains, locus YLR330W, strain CHS5, hits give low values 0.748 | S. cerevisiae deletion strains, locus YLR342W, strain FKS1 (second series), hits give low values 0.398 | S. cerevisiae deletion strains, locus YLR342W, strain FKS1, hits give low values 0.781 | S. cerevisiae deletion strains, locus YLR357W, strain rsc2, hits give low values 0.852 | S. cerevisiae deletion strains, locus YLR418C, strain cdc73, hits give low values 0.381 | S. cerevisiae deletion strains, locus YML032C, strain rad52, hits give low values 0.696 | S. cerevisiae deletion strains, locus YML120C, strain ndi1, hits give low values 0.896 | S. cerevisiae deletion strains, locus YMR058W, strain fet3, hits give low values 0.872 | S. cerevisiae deletion strains, locus YMR078C, strain ctf18, hits give low values 0.867 | S. cerevisiae deletion strains, locus YMR205C, strain PFK2, hits give low values 0.697 | S. cerevisiae deletion strains, locus YMR223W, strain ubp8, hits give low values 0.728 | S. cerevisiae deletion strains, locus YMR263W, strain SAP30, hits give low values 0.785 | S. cerevisiae deletion strains, locus YMR307W, strain GAS1, hits give low values 0.237 | S. cerevisiae deletion strains, locus YNL067W, strain RPL9B, hits give low values 0.791 | S. cerevisiae deletion strains, locus YNL071W, strain lat1, hits give low values 0.468 | S. cerevisiae deletion strains, locus YNL128W, strain TEP1, hits give low values 0.78 | S. cerevisiae deletion strains, locus YNL153C, strain GIM3, hits give low values 0.838 | S. cerevisiae deletion strains, locus YNL233W, strain BNI4, hits give low values 0.584 | S. cerevisiae deletion strains, locus YNL250W, strain rad50, hits give low values 0.85 | S. cerevisiae deletion strains, locus YNL271C, strain bni1, hits give low values 0.8 | S. cerevisiae deletion strains, locus YNL298W, strain CLA4, hits give low values 0.548 | S. cerevisiae deletion strains, locus YNL307C, strain MCK1, hits give low values 0.266 | S. cerevisiae deletion strains, locus YNL322C, strain KRE1, hits give low values 0.87 | S. cerevisiae deletion strains, locus YNR052C, strain pop2, hits give low values 0.738 | S. cerevisiae deletion strains, locus YOL006C, strain TOP1, hits give low values 0.477 | S. cerevisiae deletion strains, locus YOL147C, strain pex11, hits give low values 0.695 | S. cerevisiae deletion strains, locus YOR070C, strain gyp1, hits give low values 0.873 | S. cerevisiae deletion strains, locus YOR083W, strain WHI5, hits give low values 0.825 | S. cerevisiae deletion strains, locus YOR106W, strain vam3, hits give low values 0.738 | S. cerevisiae deletion strains, locus YOR136W, strain idh2, hits give low values 0.853 | S. cerevisiae deletion strains, locus YOR144C, strain elg1, hits give low values 0.898 | S. cerevisiae deletion strains, locus YOR184W, strain ser1, hits give low values 0.458 | S. cerevisiae deletion strains, locus YOR265W, strain rbl2, hits give low values 0.912 | S. cerevisiae deletion strains, locus YOR290C, strain snf2, hits give low values 0.761 | S. cerevisiae deletion strains, locus YOR316C, strain cot1, hits give low values 0.85 | S. cerevisiae deletion strains, locus YPL051W, strain arl3, hits give low values 0.83 | S. cerevisiae deletion strains, locus YPL055C, strain LGE1, hits give low values 0.53 | S. cerevisiae deletion strains, locus YPL078C, strain atp4, hits give low values 0.791 | S. cerevisiae deletion strains, locus YPL106C, strain sse1, hits give low values 0.837 | S. cerevisiae deletion strains, locus YPL240C, strain hsp82, hits give low values 0.892 | S. cerevisiae deletion strains, locus YPL241C, strain CIN2, hits give low values 0.893 | S. cerevisiae deletion strains, locus YPR119W, strain clb2, hits give low values 0.917 | S. cerevisiae deletion strains, locus YPR163C, strain tif3, hits give low values 0.657 | S. cerevisiae deletion strains, locus YPR167C, strain met16, hits give low values 0.85 | S. cerevisiae deletion strains, strain wtn01, hits give low values 0.731 | S. cerevisiae strains, strain wild type, hits give low values 0.785
